Results taken from PubChem BioAssay AID1851 (National Center for Advancing Translational Sciences (NCATS), 2009).
In all, about 16,000 compounds went through this assay and about 4,000 (25%) were called active. Another 26% or so got no clear call; they are omitted. These entries were drawn from the full list. Unmarked numbers belong to inactive results. Calls follow the shape of the dose curve; as a rule, active = well fitted curve in the direction sought with a large enough effect; inconclusive = small, poorly fitted or top-dose-only effect, or effect the other way; inactive = no such curve, though single readings can be large or run the other way.

target: Cytochrome P450 2C9 (Homo sapiens) (UniProt P11712); test: Cytochrome panel assay with activity outcomes; conditions: recombinant CYP, pro-luciferin dealkylation, luminescence, p450-cyp2c9; series mostly up to 57.1 µM
% is scaled to controls: 0 for no effect and ±100 for the full control effect.

Chain of Cytochrome P450 2C9 (Homo sapiens) (P11712 whole entry, looked up): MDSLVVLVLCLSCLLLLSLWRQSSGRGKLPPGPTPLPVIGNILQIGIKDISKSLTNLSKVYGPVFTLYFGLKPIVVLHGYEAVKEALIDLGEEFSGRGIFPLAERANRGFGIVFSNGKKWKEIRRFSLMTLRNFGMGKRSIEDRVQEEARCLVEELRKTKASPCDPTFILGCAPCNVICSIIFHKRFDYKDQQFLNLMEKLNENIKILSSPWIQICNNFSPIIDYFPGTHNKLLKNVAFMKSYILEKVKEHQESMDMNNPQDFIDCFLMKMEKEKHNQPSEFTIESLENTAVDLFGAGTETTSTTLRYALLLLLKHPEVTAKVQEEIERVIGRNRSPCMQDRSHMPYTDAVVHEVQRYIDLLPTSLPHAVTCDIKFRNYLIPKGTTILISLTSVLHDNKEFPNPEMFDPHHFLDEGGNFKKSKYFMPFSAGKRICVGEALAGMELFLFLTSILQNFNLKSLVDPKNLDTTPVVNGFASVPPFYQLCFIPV

Row | Structure (SMILES) | activity, negative = inhibition | AC50
1 | Nc1nc2c(C(=O)NCc3cccs3)nnn2c2cccc(Cl)c12 | 12.5% [at 11.4 µM] | 
2 | CC(=O)Nc1ccc(Nc2ncnc3c2cnn3-c2ccccc2)cc1 |  | 0.891 µM (active)
3 | Cc1cnc(CNc2ncnc3ccc(-c4cccc(C#N)c4)cc23)cn1 | -16.4% [at 2.29 µM] | 
4 | COc1cccc(C(=O)N(C)c2nnc(-c3ccncc3)s2)c1 |  | 2 µM (active)
5 | CC1(C)[C@@H]2CC[C@]1(C)[C@@H](OC(=O)/C=C\c1ccccc1)C2 | -14.1% [at 11.4 µM] | 
6 | O=C1C[C@@H](O)[C@@H](O)[C@H]2[C@@H]3C(=O)N(Cc4ccccc4)C(=O)[C@@H]3CC[C@H]12 | -2.13% [at 11.4 µM] | 
7 | CCN1CCc2nc(NC(=O)CC(c3ccccc3)c3ccccc3)sc2C1 |  | 14.1 µM (active)
8 | CCO/C([O-])=N/c1c[n+](N2CCOCC2)no1 |  | inactive
9 | COc1ccccc1CNc1cc(-c2cccnc2)ncn1 | -0.576% [at 2.29 µM] | 
10 | c1ccc(CNc2nc(-c3ccc4c(c3)OCO4)nc3ccccc23)cc1 | -26.1% [at 2.29 µM] | 
11 | CN(C(=O)CC(NC(=O)c1ccccc1)(c1ccccc1)c1ccccc1)c1ccccc1 |  | 15.8 µM (active)
12 | CC(C)CN1CCCC2(CCN(C(=O)c3cccc(F)c3)CC2)C1 |  | inactive
13 | c1ccc2c(N3CCOCC3)nc(-c3ccoc3)nc2c1 | 11.8% [at 2.29 µM] | 
14 | CCOC(=O)c1ccc(Nc2nc(-c3cccnc3)nc3ccccc23)cc1 |  | 5.01 µM (active)
15 | COc1cc2c3cc1Oc1cc(ccc1O)C[C@@H]1c4c(cc(OC)c(O)c4Oc4ccc(cc4)C[C@H]3[N+](C)(C)CC2)CC[N+]1(C)C | 4.34% [at 11.4 µM] | 
16 | NC(N)=NC(N)=Nc1ccc(S(=O)(=O)O)cc1 | 21.1% [at 11.4 µM] | 
17 | O=C(Nc1c[nH]c(=O)[nH]c1=O)Oc1ccccc1 | 1.86% [at 11.4 µM] | 
18 | COC(=O)C/C=C\[C@@H](C)[C@@H](/C=N\O[C@@H](C)c1cc(-c2c(C)cc(C)cc2C)no1)NS(=O)(=O)c1ccc(C)cc1 |  | 2.51 µM (active)
